# Assay results published in article PMC7862700, “An all-to-all approach to the identification of sequence-specific readers for epigenetic DNA modifications on cytosine”.
# Columns and labels:
# Experiment in all cases: DAPPL (digital affinity profiling via proximity ligation, sequencing); 10 mM Tris-HCl pH 7.5, 50 mM NaCl, 1 mM DTT, 4% glycerol, room temperature, 30 min; GST-TFs on glutathione beads, 16-mer random dsDNA library, 0.1% formaldehyde crosslink after washing; high values mean tight binding
# FLI1 = target: T1, FLI1 (Homo sapiens, UniProt Q01543 1-452); conditions: protein: recombinant; tags: N-terminal GST; dsDNA, one strand shown
# T1 sequence: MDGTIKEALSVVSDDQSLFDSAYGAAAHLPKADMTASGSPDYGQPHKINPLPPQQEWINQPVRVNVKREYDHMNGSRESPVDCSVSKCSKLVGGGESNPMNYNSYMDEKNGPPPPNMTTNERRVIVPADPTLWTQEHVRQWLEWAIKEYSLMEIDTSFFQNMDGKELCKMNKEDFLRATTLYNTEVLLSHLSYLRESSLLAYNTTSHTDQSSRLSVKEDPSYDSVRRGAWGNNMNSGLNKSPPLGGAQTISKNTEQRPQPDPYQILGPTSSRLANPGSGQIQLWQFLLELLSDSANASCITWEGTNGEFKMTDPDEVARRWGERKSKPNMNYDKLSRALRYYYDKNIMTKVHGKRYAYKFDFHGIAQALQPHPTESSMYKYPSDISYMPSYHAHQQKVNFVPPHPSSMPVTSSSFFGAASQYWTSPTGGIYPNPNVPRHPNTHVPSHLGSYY
# Procedure, shortened: (§1)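 Pools of DNA-barcoded human transcription factors, expressed in yeast as GST fusions on glutathione beads and combined with a tag-only sample, were incubated with 200 nmole of a 16-mer random double-stranded DNA library. Incubation took 30 min at room temperature in Tris/NaCl/DTT/glycerol buffer and was followed by washing, 0.1% formaldehyde crosslinking, proximity ligation (BsaI/T4 ligase, 1 h, 37 °C), PCR amplification and sequencing on an Illumina NextSeq500. Binding signal is the ratio of a hexamer's read frequency for a factor to its frequency for the tag-only sample.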
# ELK1 = target: T2, ELK1 (Homo sapiens, UniProt P19419 1-428); conditions: protein: recombinant; tags: N-terminal GST; dsDNA, one strand shown
# T2 sequence: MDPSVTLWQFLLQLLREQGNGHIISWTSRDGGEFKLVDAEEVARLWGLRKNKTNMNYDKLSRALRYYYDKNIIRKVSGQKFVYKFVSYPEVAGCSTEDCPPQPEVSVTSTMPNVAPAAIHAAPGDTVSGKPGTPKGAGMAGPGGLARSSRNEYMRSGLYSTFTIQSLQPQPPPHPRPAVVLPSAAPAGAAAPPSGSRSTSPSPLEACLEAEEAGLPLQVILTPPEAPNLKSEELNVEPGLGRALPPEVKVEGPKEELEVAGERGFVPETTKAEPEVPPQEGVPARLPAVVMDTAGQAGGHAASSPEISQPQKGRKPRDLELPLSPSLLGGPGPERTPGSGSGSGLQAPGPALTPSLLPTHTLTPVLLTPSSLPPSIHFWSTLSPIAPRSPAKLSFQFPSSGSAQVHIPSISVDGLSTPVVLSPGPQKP
# Procedure, shortened: as §1
# GABPA = target: T3, GABPA (Homo sapiens, UniProt Q06546 1-454); conditions: protein: recombinant; tags: N-terminal GST; dsDNA, one strand shown
# T3 sequence: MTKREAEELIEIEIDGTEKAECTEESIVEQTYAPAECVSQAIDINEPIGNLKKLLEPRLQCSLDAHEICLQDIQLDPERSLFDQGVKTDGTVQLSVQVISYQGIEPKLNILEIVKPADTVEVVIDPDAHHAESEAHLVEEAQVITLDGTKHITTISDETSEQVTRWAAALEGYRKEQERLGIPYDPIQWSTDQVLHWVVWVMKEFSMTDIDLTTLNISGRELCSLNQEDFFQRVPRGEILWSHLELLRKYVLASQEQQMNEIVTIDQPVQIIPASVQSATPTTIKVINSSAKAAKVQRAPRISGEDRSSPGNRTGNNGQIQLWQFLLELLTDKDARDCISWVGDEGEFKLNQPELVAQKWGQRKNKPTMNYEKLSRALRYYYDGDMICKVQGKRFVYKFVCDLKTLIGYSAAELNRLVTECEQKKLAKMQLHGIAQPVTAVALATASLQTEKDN
# Procedure, shortened: as §1
# ERG = target: T4, ERG (Homo sapiens, UniProt P11308 1-479); conditions: protein: recombinant; tags: N-terminal GST; dsDNA, one strand shown
# T4 sequence: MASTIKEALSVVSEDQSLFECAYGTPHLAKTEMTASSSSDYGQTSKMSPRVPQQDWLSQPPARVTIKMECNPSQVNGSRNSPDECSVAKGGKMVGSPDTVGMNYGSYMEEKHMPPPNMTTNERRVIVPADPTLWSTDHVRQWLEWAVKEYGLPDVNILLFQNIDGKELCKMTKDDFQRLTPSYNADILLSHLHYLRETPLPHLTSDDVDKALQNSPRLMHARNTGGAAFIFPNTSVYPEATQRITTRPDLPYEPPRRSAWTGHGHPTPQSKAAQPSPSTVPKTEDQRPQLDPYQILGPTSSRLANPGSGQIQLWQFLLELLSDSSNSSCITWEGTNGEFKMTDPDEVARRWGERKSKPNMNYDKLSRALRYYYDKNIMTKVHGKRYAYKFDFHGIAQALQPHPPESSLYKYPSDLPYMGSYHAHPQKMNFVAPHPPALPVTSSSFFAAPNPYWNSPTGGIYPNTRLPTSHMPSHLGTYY
# Procedure, shortened: as §1
# ELF1 = ELF1 (Homo sapiens, UniProt P32519 1-619); conditions: protein: recombinant; tags: N-terminal GST; dsDNA, one strand shown
# Procedure, shortened: as §1
# EHF = target: T5, EHF (Homo sapiens, UniProt Q9NZC4 1-300); conditions: protein: recombinant; tags: N-terminal GST; dsDNA, one strand shown
# T5 sequence: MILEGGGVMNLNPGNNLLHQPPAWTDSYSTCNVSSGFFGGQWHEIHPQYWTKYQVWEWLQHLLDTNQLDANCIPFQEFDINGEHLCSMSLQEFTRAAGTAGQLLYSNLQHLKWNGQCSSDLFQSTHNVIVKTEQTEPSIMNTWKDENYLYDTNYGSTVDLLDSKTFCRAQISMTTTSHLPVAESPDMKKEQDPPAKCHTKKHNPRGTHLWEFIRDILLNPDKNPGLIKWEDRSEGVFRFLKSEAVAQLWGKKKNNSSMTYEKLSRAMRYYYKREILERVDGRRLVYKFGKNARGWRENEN
# Procedure, shortened: as §1
# SPI1 = SPI1 (Homo sapiens, UniProt P17947 1-270); conditions: protein: recombinant; tags: N-terminal GST; dsDNA, one strand shown
# Procedure, shortened: as §1
# SPIB = SPIB (Homo sapiens, UniProt Q01892 1-262); conditions: protein: recombinant; tags: N-terminal GST; dsDNA, one strand shown
# Procedure, shortened: as §1
# ELK3 = target: T6, ELK3 (Homo sapiens, UniProt P41970 1-407); conditions: protein: recombinant; tags: N-terminal GST; dsDNA, one strand shown
# T6 sequence: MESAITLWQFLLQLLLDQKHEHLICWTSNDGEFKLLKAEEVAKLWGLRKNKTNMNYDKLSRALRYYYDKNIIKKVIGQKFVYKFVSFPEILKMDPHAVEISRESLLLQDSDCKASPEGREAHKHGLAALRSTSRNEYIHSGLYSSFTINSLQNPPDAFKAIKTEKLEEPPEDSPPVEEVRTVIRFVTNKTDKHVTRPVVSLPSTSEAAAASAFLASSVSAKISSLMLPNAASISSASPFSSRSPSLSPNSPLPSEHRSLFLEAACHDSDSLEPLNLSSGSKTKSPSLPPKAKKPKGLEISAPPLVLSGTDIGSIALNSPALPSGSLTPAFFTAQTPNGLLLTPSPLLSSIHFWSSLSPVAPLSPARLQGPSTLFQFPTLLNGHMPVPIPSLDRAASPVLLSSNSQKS
# Procedure, shortened: as §1
# FEV = target: T7, FEV (Homo sapiens, UniProt Q99581 1-238); conditions: protein: recombinant; tags: N-terminal GST; dsDNA, one strand shown
# T7 sequence: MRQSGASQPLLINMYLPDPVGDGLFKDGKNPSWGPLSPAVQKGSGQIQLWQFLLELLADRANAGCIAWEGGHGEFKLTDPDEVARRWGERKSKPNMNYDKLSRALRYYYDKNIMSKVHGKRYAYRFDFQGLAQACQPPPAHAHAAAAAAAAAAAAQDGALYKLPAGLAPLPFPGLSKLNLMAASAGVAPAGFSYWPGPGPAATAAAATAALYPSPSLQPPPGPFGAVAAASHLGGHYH
# Procedure, shortened: as §1
# ETV5 = ETV5 (Homo sapiens, UniProt P41161 1-510); conditions: protein: recombinant; tags: N-terminal GST; dsDNA, one strand shown
# Procedure, shortened: as §1
# HSF1 = HSF1 (Homo sapiens, UniProt Q00613 1-529); conditions: protein: recombinant; tags: N-terminal GST; chain copies: 3; dsDNA, one strand shown
# Procedure, shortened: as §1
# SPIC = target: T8, SPIC (Homo sapiens, UniProt Q8N5J4 1-248); conditions: protein: recombinant; tags: N-terminal GST; dsDNA, one strand shown
# T8 sequence: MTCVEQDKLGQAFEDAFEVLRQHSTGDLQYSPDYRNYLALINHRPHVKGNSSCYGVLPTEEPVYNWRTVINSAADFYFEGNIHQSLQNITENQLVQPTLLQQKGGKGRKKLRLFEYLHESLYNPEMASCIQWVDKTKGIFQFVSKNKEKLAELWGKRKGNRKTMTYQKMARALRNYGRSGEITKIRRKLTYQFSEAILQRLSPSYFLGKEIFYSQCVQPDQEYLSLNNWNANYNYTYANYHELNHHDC
# Procedure, shortened: as §1
# ELF4 = ELF4 (Homo sapiens, UniProt Q99607 1-663); conditions: protein: recombinant; tags: N-terminal GST; dsDNA, one strand shown
# Procedure, shortened: as §1
# ELK4 = target: T9, ELK4 (Homo sapiens, UniProt P28324-2 1-405); conditions: protein: recombinant; tags: N-terminal GST; dsDNA, one strand shown
# T9 sequence: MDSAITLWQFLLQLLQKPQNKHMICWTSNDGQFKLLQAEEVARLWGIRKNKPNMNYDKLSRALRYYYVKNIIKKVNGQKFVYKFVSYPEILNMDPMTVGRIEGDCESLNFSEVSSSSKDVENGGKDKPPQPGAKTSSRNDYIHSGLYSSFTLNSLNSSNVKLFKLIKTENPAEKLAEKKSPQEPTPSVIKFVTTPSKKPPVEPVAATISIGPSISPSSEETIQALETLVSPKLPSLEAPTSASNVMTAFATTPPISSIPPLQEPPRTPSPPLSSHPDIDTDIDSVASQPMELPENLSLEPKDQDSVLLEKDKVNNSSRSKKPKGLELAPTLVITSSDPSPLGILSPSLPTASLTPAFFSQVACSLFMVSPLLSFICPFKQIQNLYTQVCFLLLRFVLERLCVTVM
# Procedure, shortened: as §1
# ETV2 = target: T10, ETV2 (Homo sapiens, UniProt O00321 1-342); conditions: protein: recombinant; tags: N-terminal GST; dsDNA, one strand shown
# T10 sequence: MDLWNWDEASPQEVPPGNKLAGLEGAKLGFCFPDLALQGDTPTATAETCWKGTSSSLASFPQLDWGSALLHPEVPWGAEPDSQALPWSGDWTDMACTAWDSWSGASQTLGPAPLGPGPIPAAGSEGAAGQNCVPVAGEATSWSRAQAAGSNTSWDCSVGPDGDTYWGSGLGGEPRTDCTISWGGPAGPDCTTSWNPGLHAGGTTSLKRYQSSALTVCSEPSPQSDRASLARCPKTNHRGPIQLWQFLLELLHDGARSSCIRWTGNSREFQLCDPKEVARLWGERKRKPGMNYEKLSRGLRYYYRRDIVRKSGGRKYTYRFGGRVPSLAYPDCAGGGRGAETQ
# Procedure, shortened: as §1
# ELF3 = target: T11, ELF3 (Homo sapiens, UniProt P78545 1-371); conditions: protein: recombinant; tags: N-terminal GST; dsDNA, one strand shown
# T11 sequence: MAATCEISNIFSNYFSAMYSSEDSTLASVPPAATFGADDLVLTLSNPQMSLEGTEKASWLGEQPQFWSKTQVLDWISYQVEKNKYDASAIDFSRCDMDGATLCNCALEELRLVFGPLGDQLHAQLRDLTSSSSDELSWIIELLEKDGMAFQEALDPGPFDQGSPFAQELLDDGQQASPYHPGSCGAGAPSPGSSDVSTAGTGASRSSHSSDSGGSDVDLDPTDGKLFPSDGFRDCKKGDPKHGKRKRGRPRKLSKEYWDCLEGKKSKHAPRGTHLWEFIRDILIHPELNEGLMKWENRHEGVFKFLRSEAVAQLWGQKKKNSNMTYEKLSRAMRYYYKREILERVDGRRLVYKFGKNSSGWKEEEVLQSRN
# Procedure, shortened: as §1
# CRX = CRX (Homo sapiens, UniProt O43186 1-299); conditions: protein: recombinant; tags: N-terminal GST; dsDNA, one strand shown
# Procedure, shortened: as §1
# ETV1 = ETV1 (Homo sapiens, UniProt P50549 1-477); conditions: protein: recombinant; tags: N-terminal GST; dsDNA, one strand shown
# Procedure, shortened: as §1
# Chain of CRX (O43186 whole entry): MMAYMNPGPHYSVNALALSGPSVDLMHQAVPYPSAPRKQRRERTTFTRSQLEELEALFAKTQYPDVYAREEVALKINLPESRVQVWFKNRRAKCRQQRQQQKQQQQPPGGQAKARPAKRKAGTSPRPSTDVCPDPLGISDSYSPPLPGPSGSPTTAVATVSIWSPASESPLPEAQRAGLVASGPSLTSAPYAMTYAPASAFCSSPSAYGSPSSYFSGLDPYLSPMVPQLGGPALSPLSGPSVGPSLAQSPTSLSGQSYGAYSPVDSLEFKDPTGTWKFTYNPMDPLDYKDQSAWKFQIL
# Chain of ETV1 (P50549 whole entry): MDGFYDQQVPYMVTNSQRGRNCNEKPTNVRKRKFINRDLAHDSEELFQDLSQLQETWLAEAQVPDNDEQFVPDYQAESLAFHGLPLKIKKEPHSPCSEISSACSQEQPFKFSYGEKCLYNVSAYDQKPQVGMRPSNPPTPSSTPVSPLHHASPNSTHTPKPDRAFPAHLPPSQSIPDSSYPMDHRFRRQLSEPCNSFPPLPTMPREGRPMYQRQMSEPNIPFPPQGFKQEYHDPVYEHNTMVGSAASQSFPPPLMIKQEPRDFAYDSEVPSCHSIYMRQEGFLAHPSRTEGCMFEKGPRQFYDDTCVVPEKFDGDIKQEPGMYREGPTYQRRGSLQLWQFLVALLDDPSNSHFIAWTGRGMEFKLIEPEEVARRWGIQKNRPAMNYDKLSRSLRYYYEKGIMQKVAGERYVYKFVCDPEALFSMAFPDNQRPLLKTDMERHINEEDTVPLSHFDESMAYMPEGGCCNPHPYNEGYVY
# Chain of ELF1 (P32519 whole entry): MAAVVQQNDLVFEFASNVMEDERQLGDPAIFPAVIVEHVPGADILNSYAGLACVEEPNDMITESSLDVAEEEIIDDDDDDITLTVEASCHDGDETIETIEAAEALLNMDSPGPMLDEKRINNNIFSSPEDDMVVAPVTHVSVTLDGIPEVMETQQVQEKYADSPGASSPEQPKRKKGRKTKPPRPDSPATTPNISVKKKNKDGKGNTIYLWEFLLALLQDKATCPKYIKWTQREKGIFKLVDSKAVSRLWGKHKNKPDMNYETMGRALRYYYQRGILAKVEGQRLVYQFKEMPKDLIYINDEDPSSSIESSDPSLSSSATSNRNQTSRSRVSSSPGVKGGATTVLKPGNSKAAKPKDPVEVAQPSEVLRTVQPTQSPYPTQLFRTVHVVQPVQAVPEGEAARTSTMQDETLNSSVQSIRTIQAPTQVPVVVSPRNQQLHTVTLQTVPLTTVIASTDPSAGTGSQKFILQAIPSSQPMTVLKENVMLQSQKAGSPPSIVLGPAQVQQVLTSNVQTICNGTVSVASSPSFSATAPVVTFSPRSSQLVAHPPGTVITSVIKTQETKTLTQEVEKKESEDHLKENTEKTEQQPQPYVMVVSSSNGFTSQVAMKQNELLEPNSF
# Chain of SPIB (Q01892 whole entry): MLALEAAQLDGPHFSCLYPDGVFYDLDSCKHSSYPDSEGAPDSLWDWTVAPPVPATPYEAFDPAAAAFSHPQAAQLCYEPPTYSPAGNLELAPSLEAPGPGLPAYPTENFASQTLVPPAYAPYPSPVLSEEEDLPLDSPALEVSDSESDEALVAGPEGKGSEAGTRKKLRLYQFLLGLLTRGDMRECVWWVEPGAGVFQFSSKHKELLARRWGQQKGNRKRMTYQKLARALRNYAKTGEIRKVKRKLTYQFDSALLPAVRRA
# Chain of HSF1 (Q00613 whole entry): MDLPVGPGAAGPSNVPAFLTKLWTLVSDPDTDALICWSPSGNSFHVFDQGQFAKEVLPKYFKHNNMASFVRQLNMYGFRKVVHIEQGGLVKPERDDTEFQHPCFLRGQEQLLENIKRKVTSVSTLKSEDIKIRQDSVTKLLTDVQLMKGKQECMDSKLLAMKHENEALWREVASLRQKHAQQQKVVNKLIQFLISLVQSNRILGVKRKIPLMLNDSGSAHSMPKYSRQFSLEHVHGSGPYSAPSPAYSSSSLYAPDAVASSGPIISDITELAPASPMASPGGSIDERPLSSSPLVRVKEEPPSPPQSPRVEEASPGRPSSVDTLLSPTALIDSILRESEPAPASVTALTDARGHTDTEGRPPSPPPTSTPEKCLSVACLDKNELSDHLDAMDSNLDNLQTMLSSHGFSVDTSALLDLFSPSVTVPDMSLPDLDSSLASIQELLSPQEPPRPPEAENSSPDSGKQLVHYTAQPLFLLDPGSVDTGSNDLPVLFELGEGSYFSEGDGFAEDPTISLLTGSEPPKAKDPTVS
# Chain of ETV5 (P41161 whole entry): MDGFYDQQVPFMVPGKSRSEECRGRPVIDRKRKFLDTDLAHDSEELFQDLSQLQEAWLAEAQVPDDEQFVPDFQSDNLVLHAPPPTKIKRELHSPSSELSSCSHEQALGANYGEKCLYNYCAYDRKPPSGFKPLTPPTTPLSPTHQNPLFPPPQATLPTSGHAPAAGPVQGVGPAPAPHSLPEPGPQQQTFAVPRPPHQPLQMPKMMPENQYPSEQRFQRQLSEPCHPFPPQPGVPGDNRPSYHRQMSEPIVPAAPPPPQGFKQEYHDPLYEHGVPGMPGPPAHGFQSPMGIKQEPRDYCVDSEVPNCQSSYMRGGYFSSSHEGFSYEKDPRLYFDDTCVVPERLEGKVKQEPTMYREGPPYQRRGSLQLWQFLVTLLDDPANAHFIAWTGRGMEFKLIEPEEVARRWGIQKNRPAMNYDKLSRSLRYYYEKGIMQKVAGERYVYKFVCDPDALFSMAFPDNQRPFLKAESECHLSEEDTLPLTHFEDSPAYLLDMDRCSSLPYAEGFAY
# Chain of ELF4 (Q99607 whole entry): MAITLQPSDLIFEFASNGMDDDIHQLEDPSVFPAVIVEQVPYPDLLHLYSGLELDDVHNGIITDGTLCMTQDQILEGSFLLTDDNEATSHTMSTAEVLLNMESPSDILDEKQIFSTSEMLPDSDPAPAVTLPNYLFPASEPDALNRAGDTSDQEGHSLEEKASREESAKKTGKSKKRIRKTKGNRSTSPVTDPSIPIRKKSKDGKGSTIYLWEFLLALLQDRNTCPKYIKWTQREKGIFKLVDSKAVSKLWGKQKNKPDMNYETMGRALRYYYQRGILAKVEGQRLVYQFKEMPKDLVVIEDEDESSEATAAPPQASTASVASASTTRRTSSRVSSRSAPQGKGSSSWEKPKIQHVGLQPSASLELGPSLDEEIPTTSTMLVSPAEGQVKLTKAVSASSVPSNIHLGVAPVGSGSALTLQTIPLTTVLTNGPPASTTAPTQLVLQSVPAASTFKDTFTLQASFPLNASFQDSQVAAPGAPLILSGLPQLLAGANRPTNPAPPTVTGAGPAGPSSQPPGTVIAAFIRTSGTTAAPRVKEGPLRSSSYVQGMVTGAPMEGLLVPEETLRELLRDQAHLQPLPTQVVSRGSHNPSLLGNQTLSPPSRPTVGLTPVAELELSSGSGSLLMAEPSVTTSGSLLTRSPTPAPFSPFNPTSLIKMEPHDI
sequence,measurement,setting,value
ATTTTA,binding signal,FLI1,"1.32 fold enrichment (6-mer frequency, TF over GST control)"
same,binding signal,ELK1,"1.16 fold enrichment (6-mer frequency, TF over GST control)"
same,binding signal,GABPA,"1.3 fold enrichment (6-mer frequency, TF over GST control)"
same,binding signal,ERG,"1.29 fold enrichment (6-mer frequency, TF over GST control)"
same,binding signal,ELF1,"1.29 fold enrichment (6-mer frequency, TF over GST control)"
same,binding signal,EHF,"1.32 fold enrichment (6-mer frequency, TF over GST control)"
same,binding signal,SPI1,"1.34 fold enrichment (6-mer frequency, TF over GST control)"
same,binding signal,SPIB,"1.35 fold enrichment (6-mer frequency, TF over GST control)"
same,binding signal,ELK3,"1.31 fold enrichment (6-mer frequency, TF over GST control)"
same,binding signal,FEV,"1.25 fold enrichment (6-mer frequency, TF over GST control)"
same,binding signal,ETV5,"1.23 fold enrichment (6-mer frequency, TF over GST control)"
same,binding signal,HSF1,"1.45 fold enrichment (6-mer frequency, TF over GST control)"
same,binding signal,SPIC,"1.36 fold enrichment (6-mer frequency, TF over GST control)"
same,binding signal,ELF4,"1.32 fold enrichment (6-mer frequency, TF over GST control)"
same,binding signal,ELK4,"1.37 fold enrichment (6-mer frequency, TF over GST control)"
same,binding signal,ETV2,"1.29 fold enrichment (6-mer frequency, TF over GST control)"
same,binding signal,ELF3,"1.23 fold enrichment (6-mer frequency, TF over GST control)"
same,binding signal,CRX,"1.83 fold enrichment (6-mer frequency, TF over GST control)"
same,binding signal,ETV1,"1.25 fold enrichment (6-mer frequency, TF over GST control)"
